Laboratory results from the supplement of paper PMC6555819.

What was measured:
Test in all cases: PBM binding z-score (relative to random genomic background probes); higher = stronger binding; sequences stand for … in GC…GCGATTGACAGCGTAGAATGAAGG
[1] = test system: RARb homodimer (NR concentration 270 nM)
In short: (§1)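 Probes were double-stranded and carried 34-nt variable regions with direct-repeat seeds, single-nucleotide variants, half-site ablations and random human genomic background sequences, printed on custom Agilent 4×180K protein-binding microarrays. Arrays were incubated 1 h with ligand-free nuclear receptor dimers in PBS pH 7.4, 2% milk, 0.02% Triton X-100, 1 mM DTT, 0.2 mg/mL BSA and 0.4 mg/ml salmon testes DNA. Antibodies against each partner (one per run) detected binding, and scanned fluorescence was regression-normalized. Binding z-scores use the random background probes as reference.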

[2] = test system: RARg:RXRa (NR concentration 270 nM, RXRa partner concentration 90 nM)
In short: as §1

[3] = test system: RARg homodimer (NR concentration 270 nM)
In short: as §1

[4] = test system: RXRa DBDmut IVT, anti-RXR (DBD mutation: RXRa K156A/R161A, NR concentration 90 nM)
In short: as §1

[5] = test system: RXRa homodimer (NR concentration 180 nM)
In short: as §1

[6] = test system: THRa:RXRa (NR concentration 90 nM, RXRa partner concentration 90 nM)
In short: as §1

[7] = test system: THRa homodimer (NR concentration 90 nM)
In short: as §1

[8] = test system: VDR homodimer (NR concentration 270 nM)
In short: as §1

Row | Sequence | PBM binding z-score [1] | PBM binding z-score [2] | PBM binding z-score [3] | PBM binding z-score [4] | PBM binding z-score [5] | PBM binding z-score [6] | PBM binding z-score [7] | PBM binding z-score [8]
1 | CAAACTAGGTCACCGGATGGTCAAAGTCCGCATG | 4.02 | 5.82 | 5.58 | 1.74 | 4.05 | 3.57 | 1.85 | 1.1
2 | ATACCAAGGTGATCGTGTGGTCGTTGATACTAAC | 0.584 | 0.298 | 0.273 | 0.0966 | 0.296 | 0.959 | 0.536 | 0.0513
3 | TCTTGTAGAGCAACAGGAGGTTAAGAAAGATCGA | 0.136 | 0.269 | 0.0354 | 0.0247 | 0.479 | 0.705 | -0.732 | -0.241
4 | CCTACTGGTCCACGAAAGGTCATTGATTCAGTGA | 4.62 | 4.79 | 4.43 | 1.26 | 5.49 | 3.52 | 1.6 | 3.62
5 | TCATATAGGTAAACAGGTGGAAGTCCGTAAGTTA | 0.247 | 0.462 | 0.0474 | 1.38 | 0.624 | 0.188 | 0.00908 | 0.154
6 | CCTGCTAGGTCATGGTCAGCTACTCTACAGTATG | 3.28 | 3.94 | 4.84 | 1.7 | 2.51 | 2.76 | 1.42 | 0.186
7 | CTCGAAAGGTCGGTTGAGGTGAGTAGACGGATAA | 2.44 | 2.67 | 2.67 | 0.673 | 2.28 | 5.01 | 1.3 | 0.235
8 | AGAATGACGTTATACGTAGATCAGGGAAGAAAGT | -0.508 | -0.123 | 0.109 | -0.541 | -0.108 | -0.592 | -1.02 | -0.467
9 | CCGACTGAGGCAGAAAGGTTACCATACCATCCGG | 2.04 | 1.26 | 0.925 | -0.0333 | 1.87 | 1.06 | -0.0968 | -0.0311
10 | CCTAGTTGGTCATGAGGTCACACACCGGATATGA | 4.66 | 5.3 | 4.46 | 2 | 5.17 | 4.72 | 5.35 | 4.1
11 | CAAACTAGGTCGCGAAAGGTCAAAGTCGAATGAC | 5.22 | 6.69 | 6.26 | 1.98 | 7.33 | 4.79 | 1.51 | 3.37
12 | TCTTGTAGATCAAGCAGGTTAAGGAAGCCTGAGT | 0.203 | 0.0317 | -0.28 | 0.415 | 0.299 | 0.262 | -0.359 | 0.166
13 | ACTAGCAGGCCAAGGGTCCCTCAAGATTAGTCCG | 0.0685 | -0.0773 | -0.0696 | -0.495 | -0.0168 | -0.255 | -0.726 | -0.484
14 | CCGACTGGGGCATGAGGTTACCATAAGCCAGCCC | 1.43 | 1.29 | 0.922 | -0.569 | 1.25 | 1.89 | 0.853 | -0.0736
15 | TAGCCTAGGTCATGCGGGCCAGTACAGTGTCGGC | 2.93 | 3.86 | 4.22 | 0.739 | 3.08 | 3.06 | 0.586 | 0.448
16 | TCGAGTAGGTTGCCAATGGGGCATTCAGCTTTCT | -0.36 | -0.509 | -0.841 | 0.244 | -0.482 | -0.51 | -0.951 | -0.846
17 | TCTATTAGTTGGTTAGGGCAACCGAAACAGCGGA | 0.686 | 0.47 | 0.667 | 0.779 | 0.412 | 0.638 | 0.431 | 0.587
18 | ACTAGCAGGCCAAGGGTCACTAAAGATTAGTCCG | 3.83 | 4.08 | 3.84 | 0.469 | 4.13 | 2.31 | 0.0838 | 1.07
19 | ACTACTAGTTGACTTAGGGCAACCGATACGACGC | 0.824 | 0.463 | 0.625 | 0.495 | 0.508 | 1.32 | 0.683 | 0.273
20 | TCATATAGGTAAAAGATGAAAGTCGGTGTGGTAA | -0.433 | 0.301 | 0.223 | 1.73 | 0.923 | 0.0309 | 0.103 | -0.0575
21 | TCTTGTGGATCAAAGGTTAAGAAAGCCGAAGCCT | 1.42 | 1.5 | 0.798 | 0.751 | 3.43 | 1.47 | -0.309 | -0.0408
22 | TCTTGTAGATCAACAGGAGGTTAAGAACGATCGA | 0.615 | 0.992 | 0.377 | 0.686 | 0.967 | 0.923 | -0.518 | -0.0634
23 | AGAATGAGGTTACCAAAGATTAGGGAAACGCTTG | 0.628 | 1.99 | 1.59 | 0.929 | 2.53 | 2.69 | 0.581 | 0.29
24 | GCTCGGAGGACAAGGTCTGAGCTTTGTCCGTAGA | 0.301 | -0.104 | 0.27 | -0.359 | -0.785 | 0.705 | -0.422 | -0.592
25 | ATCTTTAGGTAAAGTTCAGTGAAAGATCGATAGA | 2.48 | 1.99 | 2.45 | 1.71 | 1.15 | 1.52 | 0.0896 | 1.95
26 | CAAACGAGGGCATGAGTTGATAGCAAATGCCGAT | 0.782 | 1.53 | 1.79 | 2.13 | 1.29 | 1.56 | -0.234 | 1.62
27 | CAGCCTAGGTCAGGGCGAGTATAGGAGGAACGTT | 2.44 | 3.08 | 3.72 | 0.0681 | 1.76 | 2.03 | 0.0582 | -0.499
28 | CAAACTAGGTCAAGAAAGGTCAAAGTCGAATGAC | 5.71 | 7.33 | 7.9 | 1.95 | 7.67 | 4.9 | 1.79 | 3.03
29 | AGTCAAAGTTCAGGACGAGGTAACGTACAGCACG | 3.47 | 4.77 | 4.74 | 2.99 | 2.92 | 3.9 | 1.82 | 2.1
